Data published in the supplement of paper PMC6089552.
Hit rate of the full screen: of about 3,200 compounds, about 300 (9.4%) showed activity. Shown is part of a subset that was picked to be rich in actives.

Tested on: A673/TR/shEF
Test: cell viability (LOESS-normalised, relative to median of negative controls) (log2 ratio); higher = more viable cells (less compound effect), active = hit call of the paper (over 3 MAD below the median)
Conditions: treatment time: 72 h
Summary of the method: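 Viability of A673/TR/shEF Ewing sarcoma cells was determined by CellTiter-Glo luminescence. The cells, at 1,500 per well in 384-well plates, were grown with or without doxycycline from 24 h before compound addition to switch on EWS-FLI1 shRNA knockdown, then exposed for three days to library compounds at two or more concentrations or to DMSO controls. Signals were LOESS-corrected plate by plate, normalised to the negative-control median and log2-transformed.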

[1] = 0.25 µM, library screen: screen1, EWS-FLI1 expression: high (no doxycycline)
[2] = 0.25 µM, library screen: screen1, EWS-FLI1 expression: low (doxycycline-induced shRNA knockdown)
[3] = 0.25 µM, library screen: screen2, EWS-FLI1 expression: high (no doxycycline)
[4] = 0.25 µM, library screen: screen2, EWS-FLI1 expression: low (doxycycline-induced shRNA knockdown)
[5] = 2.5 µM, library screen: screen1, EWS-FLI1 expression: high (no doxycycline)
[6] = 2.5 µM, library screen: screen1, EWS-FLI1 expression: low (doxycycline-induced shRNA knockdown)
[7] = 2.5 µM, library screen: screen2, EWS-FLI1 expression: high (no doxycycline)
[8] = 2.5 µM, library screen: screen2, EWS-FLI1 expression: low (doxycycline-induced shRNA knockdown)
[9] = 0.103 µM, library screen: screen3, EWS-FLI1 expression: high (no doxycycline)
[10] = 0.103 µM, library screen: screen3, EWS-FLI1 expression: low (doxycycline-induced shRNA knockdown)
[11] = 0.308 µM, library screen: screen3, EWS-FLI1 expression: high (no doxycycline)
[12] = 0.308 µM, library screen: screen3, EWS-FLI1 expression: low (doxycycline-induced shRNA knockdown)
[13] = 0.926 µM, library screen: screen3, EWS-FLI1 expression: high (no doxycycline)
[14] = 0.926 µM, library screen: screen3, EWS-FLI1 expression: low (doxycycline-induced shRNA knockdown)
[15] = 2.8 µM, library screen: screen3, EWS-FLI1 expression: high (no doxycycline)
[16] = 2.8 µM, library screen: screen3, EWS-FLI1 expression: low (doxycycline-induced shRNA knockdown)
[17] = 8.3 µM, library screen: screen3, EWS-FLI1 expression: high (no doxycycline)
[18] = 8.3 µM, library screen: screen3, EWS-FLI1 expression: low (doxycycline-induced shRNA knockdown)
[19] = 25 µM, library screen: screen3, EWS-FLI1 expression: high (no doxycycline)
[20] = 25 µM, library screen: screen3, EWS-FLI1 expression: low (doxycycline-induced shRNA knockdown)

Measured: cell viability (log2)

Cn1cnc2c(NCc3ccccc3)nc(NCCO)nc21
inactive: 0.025 µM, library screen: screen1, EWS-FLI1 expression: high (no doxycycline) 0.0452 | 0.025 µM, library screen: screen1, EWS-FLI1 expression: low (doxycycline-induced shRNA knockdown) 0.063 | [1] 0.0867 | [2] 0.0323 | [3] 0.272 | [4] 0.106 | [5] 0.0349 | [6] 0.0403 | [7] 0.208 | [8] 0.113 | 25 µM, library screen: screen1, EWS-FLI1 expression: high (no doxycycline) 0.00929 | 25 µM, library screen: screen1, EWS-FLI1 expression: low (doxycycline-induced shRNA knockdown) 0.0531

CN1C(=O)CCC1c1cccnc1 (stereo not drawn)
inactive: [3] 0.264 | [4] 0.181 | [7] 0.161 | [8] 0.0586

CN[C@H](Cc1ccccc1)C(=O)N1CCC[C@H]1C(=O)N[C@@H](Cc1c[nH]c2ccccc12)C(=O)C(F)(F)C(F)(F)F
inactive: [3] 0.168 | [4] 0.0679 | [7] 0.0864 | [8] 0.0322

C[C@H](CCC(=O)O)[C@H]1CC[C@H]2[C@@H]3C[C@H](O)C4C[C@H](O)CC[C@]4(C)[C@H]3CC[C@]12C (stereo partly drawn)
inactive: [1] 0.0369 | [2] -0.0168 | [5] 0.0626 | [6] -0.0216

CO[C@H]1C[C@@H]2CC[C@@H](C)[C@@](O)(O2)C(=O)C(=O)N2CCCC[C@H]2C(=O)O[C@H]([C@H](C)C[C@@H]2CC[C@@H](OCCO)[C@H](OC)C2)CC(=O)[C@H](C)/C=C(\C)[C@@H](O)[C@@H](OC)C(=O)[C@H](C)C[C@H](C)/C=C/C=C/C=C/1C
active: [9] -0.823 | [10] -0.667 | [11] -0.931 | [12] -0.779 | [13] -0.921 | [14] -0.761 | [15] -0.899 | [16] -0.779 | [17] -1.09 | [18] -0.731 | [19] -0.943 | [20] -0.733

CO[C@H]1C[C@@H]2CC[C@@H](C)[C@@](O)(O2)C(=O)C(=O)N2CCCC[C@H]2C(=O)O[C@H]([C@H](C)C[C@@H]2CC[C@@H](O)[C@H](OC)C2)CC(=O)[C@H](C)/C=C(\C)[C@@H](O)[C@@H](OC)C(=O)[C@H](C)C[C@H](C)/C=C/C=C/C=C/1C
active: [9] -0.737 | [10] -0.644 | [11] -0.758 | [12] -0.612 | [13] -0.692 | [14] -0.65 | [15] -0.692 | [16] -0.756 | [17] -0.726 | [18] -0.651 | [19] -0.719 | [20] -0.63

CO[C@H]1C[C@@H]2CC[C@@H](C)[C@@](O)(O2)C(=O)C(=O)N2CCCC[C@H]2C(=O)O[C@H]([C@H](C)C[C@@H]2CC[C@@H](OC(=O)C(C)(CO)CO)[C@H](OC)C2)CC(=O)[C@H](C)/C=C(\C)[C@@H](O)[C@@H](OC)C(=O)[C@H](C)C[C@H](C)/C=C/C=C/C=C/1C
active: [9] -0.862 | [10] -0.712 | [11] -0.972 | [12] -0.713 | [13] -0.859 | [14] -0.683 | [15] -0.839 | [16] -0.886 | [17] -0.828 | [18] -0.678 | [19] -0.905 | [20] -0.717

CO[C@H]1CC2CC[C@@H](C)[C@@](O)(O2)C(=O)C(=O)N2CCCC[C@H]2C(=O)O[C@H]([C@H](C)C[C@@H]2CC[C@@H](OP(C)(C)=O)[C@H](OC)C2)CC(=O)[C@H](C)/C=C(\C)[C@@H](O)[C@@H](OC)C(=O)[C@H](C)C[C@H](C)/C=C/C=C/C=C/1C
active: [9] -0.93 | [10] -0.714 | [11] -0.852 | [12] -0.724 | [13] -0.888 | [14] -0.755 | [15] -0.837 | [16] -0.688 | [17] -0.983 | [18] -0.734 | [19] -1.05 | [20] -0.738

O=C(O)CSc1nnc(COc2ccccc2)n1-c1ccc(Cl)cc1
inactive: [1] 0.0719 | [2] -0.0199 | [5] 0.0305 | [6] 0.0659

CC1(C)C=CC(=O)[C@@]2(C)C1CC(=O)[C@]1(C)C2CC[C@@]2(C)[C@H](c3ccoc3)OC(=O)C3OC321 (stereo partly drawn)
inactive: [1] 0.0164 | [2] 0.0615 | [5] 0.135 | [6] 0.0703

C=C(O)CCC/C=C\C[C@@H]1[C@@H](/C=C/[C@H](O)C2Cc3ccccc3C2)[C@@H](F)C[C@@H]1O
inactive: [3] 0.175 | [4] 0.154 | [7] 0.111 | [8] 0.184

Cc1ccc2c(c1)C(N1CCN(C)CC1)=Nc1cccnc1N2
inactive: [3] 0.144 | [4] 0.13 | [7] 0.0813 | [8] 0.0355

CC1(C)C=Cc2cc3ccc(=O)oc3cc2O1
inactive: [1] 0.0334 | [2] 0.0455 | [5] 0.0429 | [6] 0.132

Cc1ccc(C(=O)NCc2ccc3c(c2)OCO3)cc1
inactive: [1] 0.0742 | [2] -0.0061 | [5] 0.0676 | [6] 0.0498

COc1ccccc1/C=C1\SC(=S)N(C2CCS(=O)(=O)C2)C1=O (stereo not drawn)
inactive: [1] 0.0633 | [2] 0.0907 | [5] 0.0733 | [6] 0.0539

COc1ccc(OC)c(CN2CCN(Cc3cccnc3)CC2)c1
inactive: [1] 0.114 | [2] 0.038 | [5] 0.0976 | [6] -0.0472

N/C(=N/c1nc2ccccc2o1)NC(=O)Nc1ccccc1
inactive: [1] 0.05 | [2] 0.11 | [5] 0.0784 | [6] 0.171
